Test results from PubChem BioAssay AID1347165 (National Center for Advancing Translational Sciences (NCATS), 2019).
The campaign covered roughly 220,000 compounds. About 5,700 (2.6%) were called active. Where a call stands in place of a potency, no number is given. Roughly 18% stayed inconclusive and do not appear here. Calls follow the shape of the dose curve; as a rule, active = well fitted inhibition curve with a large enough effect; inconclusive = small, poorly fitted or top-dose-only effect; inactive = no such curve, though single readings can be large or run the other way. For the sample, actives were picked, then their nearest neighbours and some compounds at random.

The compounds below were run against Lysine-specific demethylase 5B (Homo sapiens) (UniProt Q9UGL1) (assay: Primary screen for KDM5B Histone Demethylases FDH-coupled qHTS). Conditions: FDH-coupled NADH fluorescence (FDH is formaldehyde dehydrogenase); series mostly up to 57.7 µM.
Outline: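 Coupled FDH/NAD⁺ fluorescence readout. KDM5BΔAP 200 nM final; compound titration, 10 min RT preincubation; substrate mix 12.5 µM H3K4me3, 25 µM 2-OG, 50 µM Fe(II), 100 µM ascorbate, 0.25 mM NAD⁺, 0.25 U/mL FDH; ΔRFU over 30 min.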
Also: nearly all actives have a fitted effect of over 70% in size.
Potency is read from the fitted curve at half-maximal effect.

Lysine-specific demethylase 5B (Homo sapiens), sequence (Q9UGL1 whole entry, looked up): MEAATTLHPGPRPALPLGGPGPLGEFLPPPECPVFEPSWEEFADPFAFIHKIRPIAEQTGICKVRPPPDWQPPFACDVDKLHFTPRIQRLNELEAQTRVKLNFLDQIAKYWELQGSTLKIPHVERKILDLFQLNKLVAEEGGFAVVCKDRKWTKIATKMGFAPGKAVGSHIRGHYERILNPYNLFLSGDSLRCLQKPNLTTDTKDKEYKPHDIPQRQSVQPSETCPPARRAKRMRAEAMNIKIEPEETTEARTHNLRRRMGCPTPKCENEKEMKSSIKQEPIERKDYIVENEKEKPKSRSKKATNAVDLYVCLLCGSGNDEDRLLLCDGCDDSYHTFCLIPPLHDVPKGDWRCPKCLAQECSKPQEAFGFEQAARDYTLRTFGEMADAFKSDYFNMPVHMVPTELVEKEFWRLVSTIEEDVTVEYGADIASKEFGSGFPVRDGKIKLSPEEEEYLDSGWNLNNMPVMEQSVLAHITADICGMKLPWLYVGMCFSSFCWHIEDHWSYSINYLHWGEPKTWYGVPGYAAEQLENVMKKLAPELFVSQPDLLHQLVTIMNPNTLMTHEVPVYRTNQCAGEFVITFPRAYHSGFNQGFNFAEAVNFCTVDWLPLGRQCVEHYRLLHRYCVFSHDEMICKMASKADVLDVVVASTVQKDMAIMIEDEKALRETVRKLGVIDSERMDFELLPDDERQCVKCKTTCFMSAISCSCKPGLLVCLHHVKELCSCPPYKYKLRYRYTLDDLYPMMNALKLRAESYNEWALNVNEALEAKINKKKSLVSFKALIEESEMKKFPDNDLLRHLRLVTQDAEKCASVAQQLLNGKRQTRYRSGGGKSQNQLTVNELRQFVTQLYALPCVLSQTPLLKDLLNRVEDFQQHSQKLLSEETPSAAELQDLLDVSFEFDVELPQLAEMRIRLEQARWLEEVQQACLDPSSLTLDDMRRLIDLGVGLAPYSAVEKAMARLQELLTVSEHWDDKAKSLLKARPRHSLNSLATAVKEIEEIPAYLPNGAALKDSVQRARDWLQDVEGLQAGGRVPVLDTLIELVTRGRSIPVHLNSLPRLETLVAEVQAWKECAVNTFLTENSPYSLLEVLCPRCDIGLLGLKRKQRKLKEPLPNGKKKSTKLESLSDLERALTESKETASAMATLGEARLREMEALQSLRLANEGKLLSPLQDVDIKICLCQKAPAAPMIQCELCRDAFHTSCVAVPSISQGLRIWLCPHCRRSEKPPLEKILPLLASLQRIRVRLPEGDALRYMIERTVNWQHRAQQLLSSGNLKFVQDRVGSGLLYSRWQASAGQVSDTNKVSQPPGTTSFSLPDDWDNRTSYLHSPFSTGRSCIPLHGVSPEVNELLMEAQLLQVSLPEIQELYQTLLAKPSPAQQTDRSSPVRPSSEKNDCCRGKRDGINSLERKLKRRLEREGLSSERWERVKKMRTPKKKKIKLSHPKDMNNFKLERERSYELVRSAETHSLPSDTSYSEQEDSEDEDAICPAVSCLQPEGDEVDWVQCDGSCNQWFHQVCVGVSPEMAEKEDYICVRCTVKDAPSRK

Compound	Potency
c1ccc2c(c1)CCN2C1CN(Cc2cccc3ccccc23)C1	100 µM (active)
CC(=O)NC1(C)CN(Cc2ccc(-c3ccc4c(ccn4C)c3)s2)C1	35.5 µM (active)
CC(C)(C)C(=O)c1cn(CCOc2ccccc2F)c2ccccc12	inactive
C=CCNC(=O)Nc1cc(NC(=O)Nc2ccccc2)ccc1C	inactive
CCCN1C(=O)NC(CC(=O)N2CCC(O)(c3ccc(C)cn3)CC2)C1=O (centres undefined)	inactive
O=c1ncn(Cc2ccccc2)c2ccc(-c3ccoc3)nc12	39.8 µM (active)
COc1ccccc1C(=O)N1CCc2c(nc3cc(-c4ccccc4Cl)[nH]n3c2=O)C1	22.4 µM (active)
Fc1ccccc1CN1CCNc2cc(Nc3cccnc3)ncc2C1	inactive
COc1ccc(N2CC(c3noc(-c4cc(OC)c(OC)c(OC)c4)n3)CC2=O)cc1 (centres undefined)	inactive
Cc1cn2nc(C(=O)Nc3cccc(F)c3)cc2c(N(C)Cc2ccccc2)n1	inactive
Cc1ccc2c(=O)cc(C(=O)N(Cc3ccc(Cl)cc3)C3CCS(=O)(=O)C3)oc2c1C (centres undefined)	inactive
CC(C)c1ccc(C(=O)OC2CCOC2=O)cc1 (centres undefined)	inactive
O=C(NCc1cccnc1)c1ccc2c(c1)n(Cc1ccc(F)cc1)c(=O)c1ccnn12	25.1 µM (active)
COc1ccc(C2=NOC(C(=O)Nc3cc(C)nn3-c3ccccc3)C2)cc1 (centres undefined)	inactive
O=C(NCCN1CCCCC1)C(=O)Nc1cccc2[nH]ccc12	inactive
CCn1cc(-c2ccccc2)cc1C(=O)NCc1ccccn1	inactive
CSc1ccc(CCNc2nc(-c3ccccc3F)no2)cc1	inactive
COC(=O)c1cccc(N(CC(=O)NCC2CCCO2)C(=O)CCC(=O)Nc2cc(C)on2)c1 (centres undefined)	inactive
Cc1cc(Cl)ccc1-c1ccc(CN)cc1	inactive
Cc1nn(CC(=O)O)c(=O)c2nc(C(C)C)sc12	inactive
COc1ccc(-c2[nH]nc3ncc(-c4cn[nH]c4)nc23)cc1F	inactive
Cc1cc(S(=O)(=O)c2cc3cc(F)cc(F)c3oc2=O)ccc1F	inactive
CCCn1cnc2c1CN(S(=O)(=O)Cc1ccccc1)[C@H](C(=O)OC)C2	39.8 µM (active)
CCN(c1ccc(NC(=O)c2nccnc2N)cc1)C(C)C	inactive
O=C(c1ccccc1)c1ccc(C2CC2)cc1	inactive

Compound	Potency
CN(C)C(=O)c1ccc(OCc2coc(-c3cccc(F)c3)n2)cc1	inactive
N#Cc1cc2c(nc1SCC(=O)NCCc1ccccc1)CCCC2	inactive
Cc1ccc2[nH]c(=O)c(CCC(=O)NCc3ccncc3)cc2c1	25.1 µM (active)
Cc1ccc(C)c(N2CCN(C(=O)Cn3nc(C)c4sc5ccccc5c4c3=O)CC2)c1	inactive
Cn1c(CCN2CCCCC2)nc2cc(NC(=O)c3ccccc3Cl)ccc21	inactive
COc1cccc(-c2cn3c(n2)N(C(=O)Cc2ccccc2)CCC3)c1	inactive
Cc1ccc2c(C(=O)N3CCCC(C#N)C3)cc(-c3cnn(C(C)C)c3)nc2c1 (centres undefined)	28.2 µM (active)
CCOc1cc(CNc2nn[nH]n2)ccc1OCc1ccccc1Cl	inactive
Fc1ccc(NC(=S)NCC(c2ccccc2)c2ccccc2)cc1	inactive
COc1nc2ccccc2nc1N1CCC(C(=O)NCc2ccccc2)CC1	inactive
O=C(Nc1ccc(-c2nnc3n2CCCC3)cc1)c1ccccn1	inactive
Cc1ccccc1OCc1nnc(SCC(=O)c2ccc(Cl)cc2)n1C	inactive
CSCC[C@H](NC(=O)CSc1cc(Cl)ccc1Cl)c1nc2ccccc2[nH]1	inactive
O=C(CSc1ncc(-c2ccc(Cl)cc2)o1)Nc1ccc(F)cc1	inactive
COc1ccc(-c2ncc3c(n2)OCCN(CC2CC2)C3=O)cc1	35.5 µM (active)
COC[C@@H]1CN(c2ncccn2)C[C@H]1C(=O)Nc1ccncc1	20 µM (active)
O=S(=O)(c1ccc(F)cc1)N1CCn2cccc2C1c1ccccc1F (centres undefined)	inactive
CCc1ccc(-n2nc(C)c3c(C(F)(F)F)cc(OCC(=O)NC(C)C)nc32)cc1	inactive
COc1ccc(NC(=O)Cc2c(C)c3ccc(OC)c(C)c3oc2=O)cc1OC	inactive
CC1(C(=O)NCc2ccc3c(c2)OCO3)CCc2cnc(NCc3ccccc3)nc21 (centres undefined)	25.1 µM (active)
CC(C)c1nccn1CCCNc1nc(-c2ccncc2)nc2c1cnn2C	22.4 µM (active)
O=c1cc(N2CCOCC2)oc2c(Nc3cccc(Cl)c3)nccc12	inactive
CCCn1nc(C(=O)Nc2sc3c(c2C(N)=O)CCC3)c2ccccc2c1=O	inactive
Cc1ccc(N(CC(=O)NC2CCCCCCC2)S(=O)(=O)N(C)C)cc1	inactive
Brc1ccc(/C=N/N=C/c2ccc(Br)s2)s1	inactive

Compound	Potency
O=C(CCc1ncc(-c2ccccc2)o1)Nc1nc2ccccc2s1	inactive
Cc1cc(C)c(NC(=O)CSc2nc3ccncc3[nH]2)c(C)c1	inactive
COc1cc(C2Nc3ccc(C)cc3[C@H]3OCCC[C@@H]23)cc(Cl)c1O (some centres undefined)	inactive
CCc1ccc2oc(C(=O)Nc3ccccc3Cl)cc(=O)c2c1	inactive
Cc1noc(C)c1-c1cnc2[nH]cc(CC(=O)N3CCOCC3)c2c1	35.5 µM (active)
COCc1nc2nccc(-c3ccccc3)n2n1	31.6 µM (active)
Cc1ccc(-c2nc(C#N)c(NCCCn3ccnc3)o2)cc1	inactive
N#Cc1cccnc1-c1cccc(C(=O)O)c1	inactive
Cc1cc(NC(=O)Nc2c(C3=CCCCC3)c(C)nn2C)ccc1Br	inactive
CCc1ccc(OCC(=O)Nc2ccc(S(=O)(=O)NC(C)(C)C)cc2)cc1	inactive
COC1CN(c2cccc(F)c2)C12CCN(C1CCOCC1)CC2 (centres undefined)	inactive
COc1ccc(OC)c(C2C(C#N)=C(N)Oc3cc(O)ccc32)c1 (centres undefined)	inactive
O=C(c1cccnc1)N1CCC(Cc2nc(C3CCOCC3)no2)CC1	inactive
CC(C)CCN(CC(=O)NC(N)=O)C1CC1	inactive
Cc1nc2scc(CC(=O)NC(C)C)n2c(=O)c1-c1cc(C)n(-c2cccc(Cl)c2)n1	28.2 µM (active)
Cc1ccc(C)c(C(NC(=O)c2ccccc2C)c2cccnc2)c1 (centres undefined)	inactive
Cc1nnc([C@H]2CCN(Cc3ccc(F)cc3)C2)o1	inactive
O=C(O)C/C(=C/c1cccc(Cl)c1)c1nc2ccccc2o1	inactive
CCn1c(=O)c2ccccc2n(CC(=O)Nc2ccccc2C(F)(F)F)c1=O	inactive
COC[C@]1(O)CCN(C(=O)c2ccccc2C(F)(F)F)CC1(C)C	inactive
Cc1nnc(CSc2nnc(Nc3cccc(C)c3C)s2)o1	inactive
CC(C)(Oc1nn(CCOc2ccccc2)c2ccccc12)C(=O)NCCCn1ccnc1	inactive
Cc1oc(-c2cccs2)nc1CC(=O)N1CCC2(CC1)NC(=O)NC2=O	inactive
CCCc1noc(CSc2nc(-c3ccco3)nc3ccccc23)n1	inactive
